Measured values taken from PubChem BioAssay (NCATS).
Inconclusive results are not listed. Entries that show only a call come without a potency. Activity calls are given as the source filed them. Calls follow the shape of the dose curve; as a rule, active = well fitted inhibition curve with a large enough effect; inconclusive = small, poorly fitted or top-dose-only effect; inactive = flat fitted curve, though single readings scatter.

molecular target: Voltage-gated inwardly rectifying potassium channel KCNH2 (Homo sapiens) (UniProt Q12809); assay: qHTS Assay for Small Molecule Inhibitors of the Human hERG Channel Activity (AID 588834); conditions: U2OS BacMam hERG, FluxOR thallium flux fluorescence; series mostly up to 92.2 µM;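 also: top concentration of the series differs between compounds; lower thallium flux fluorescence means stronger hERG block; nearly all actives have a fitted effect of over 50% in size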
From the text: NIH Chemical Genomics Center [NCGC]
National Institutes of Environmental Health Sciences [NIEHS]
National Toxicology Program [NTP]
We have developed a 1536-well cell-based assay for quantitative high throughput screening (qHTS) to determine in vitro hERG channel blockage as a measure of cardio toxicity with small molecules. This particular assay uses the U2OS cell line which is derived from human osteosarcoma.
NCGC Assay Protocol Summary:
HERG assay (FluxORTM thallium flux assay) was initially developed by Invitrogen/Molecular Probes, and then miniaturized into 1536-well plate in a homogeneous format by NCGC. This assay measures the activity of potassium channel using thallium dye (FluxOR) flux as surrogate measurement for potassium into the cells with a FDSS-7000 kinetic plate reader (Hamamatsu Corp., Hamamatsu City, Japan). The hERG ion channel is transduced into mammalian cells (U2OS) using a baculovirus (Bacmam) construct harboring the hERG K+ ion channel. So far we screened LOPAC1280 library (Sigma), the NTP collection of 1408 compounds, and the NCGC Pharmaceutical Collection (NPC), in which many well defined HERG blockers are present. The rank order potencies of many of these compounds are similar to that of other HERG assays (membrane potential, Rb+ flux, patch clamp, etc). This quick and homogeneous assay is also found to be sensitive, specific, and robust.
Using the FluxORTM thallium flux assay, the activity of potassium channel using thallium dye (FluxOR) flux as surrogate measurement for potassium into the cells was measured in the U2OS cell line transduced with hERG K+ ion channel using a baculovirus (Bacmam) using Opti-MEM medium (Invitrogen) containing 2% fetal calf serum (FCS, HyCone) following loading buffer addition, compound treatment for around 10 minutes and finally adding stimulation buffer. The assay was performed in black clear Kalypsys 1536-well plates. In the screen, Astemizole was used as positive controls. Library compounds were measured for their ability to cause hERG channel blockage in the cell line, as reflected by a decrease in fluorescence intensity, in a concentration-dependent manner. […] AC50 values were determined from concentration-response data modeled with the standard Hill equation.
qHTS protocol for hERG-U2OS cellular assay
[Step] [Parameter] [Value] [Description]
1. Day 1: Replace medium in 70-80% confluent T225 flask with 2.5 mL of hERG-BacMam virus plus 12.5 mL of phosphate buffered saline (PBS) (corresponding roughly to a multiplicity of infection ratio of 100 virus particles/cell)
2. Incubation: 4 hrs @ room Temperature in Dark
3. Reagent; Remove virus; wash once with 25 ml DPBS
4. Reagent; 35 ml culture medium
5. Incubation; 37 °C overnight
6. Day2: Reagent; 3 uL; 2000 U2OS cells/well
7. Time; 4 hr; 37 °C incubation
8. Loading buffer; 1 uL; 0.7X;
9. Incubation: 1hr @ RT in Dark.
12. Time; 10min; 37 °C incubation
13. Read fluorescence Intensity on FDSS for 10 Sec with 1 sec interval
14. Reagent; 1 uL; stimulation buffer
15. Read fluorescence Intensity on FDSS for 2 min with 1 sec interval
16. Detection; Fluorescence Intensity; FDSS

Chain of Voltage-gated inwardly rectifying potassium channel KCNH2 (Homo sapiens) (Q12809 whole entry, looked up): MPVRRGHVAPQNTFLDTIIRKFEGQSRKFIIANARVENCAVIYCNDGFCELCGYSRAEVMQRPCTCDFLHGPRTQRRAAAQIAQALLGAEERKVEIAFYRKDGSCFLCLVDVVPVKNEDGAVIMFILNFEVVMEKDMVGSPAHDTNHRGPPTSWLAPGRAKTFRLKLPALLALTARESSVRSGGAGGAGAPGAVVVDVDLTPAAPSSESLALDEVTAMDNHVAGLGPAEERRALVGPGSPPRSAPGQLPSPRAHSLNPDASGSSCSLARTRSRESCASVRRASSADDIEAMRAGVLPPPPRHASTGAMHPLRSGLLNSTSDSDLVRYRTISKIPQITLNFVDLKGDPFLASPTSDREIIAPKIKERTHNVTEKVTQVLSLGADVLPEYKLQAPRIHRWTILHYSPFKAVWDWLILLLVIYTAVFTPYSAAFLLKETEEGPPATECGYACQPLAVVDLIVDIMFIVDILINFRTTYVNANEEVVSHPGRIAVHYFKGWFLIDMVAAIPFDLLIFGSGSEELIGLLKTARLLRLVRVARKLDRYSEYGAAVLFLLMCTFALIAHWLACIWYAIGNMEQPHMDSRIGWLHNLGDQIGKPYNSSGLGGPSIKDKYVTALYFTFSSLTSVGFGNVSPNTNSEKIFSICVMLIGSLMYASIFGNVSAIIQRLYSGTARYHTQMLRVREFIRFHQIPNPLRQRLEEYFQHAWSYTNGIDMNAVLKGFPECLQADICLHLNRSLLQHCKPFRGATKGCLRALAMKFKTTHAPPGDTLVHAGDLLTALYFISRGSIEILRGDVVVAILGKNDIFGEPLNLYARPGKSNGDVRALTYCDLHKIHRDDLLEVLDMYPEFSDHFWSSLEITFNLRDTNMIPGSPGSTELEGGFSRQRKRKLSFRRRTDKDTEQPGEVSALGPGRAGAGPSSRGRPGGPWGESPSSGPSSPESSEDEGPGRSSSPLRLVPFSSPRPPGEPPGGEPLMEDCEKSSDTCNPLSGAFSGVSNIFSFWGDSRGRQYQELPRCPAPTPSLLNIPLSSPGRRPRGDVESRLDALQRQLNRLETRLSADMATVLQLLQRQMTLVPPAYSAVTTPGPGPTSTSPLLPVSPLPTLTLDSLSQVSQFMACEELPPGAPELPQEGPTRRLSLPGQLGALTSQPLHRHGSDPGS

Structure (SMILES)	Potency
O=S(=O)(O)F	inactive
ClCc1ccccn1	inactive
Nc1c(Br)cc([N+](=O)[O-])cc1[N+](=O)[O-]	inactive
CC(C)CON=O	inactive
OC[P+](CO)(CO)CO	inactive
COP(=S)(OC)SCn1nnc2ccccc2c1=O	inactive
C/C=C/C=O	inactive
N#CC(Cl)(Cl)Cl	inactive
CCCCCCCCCCCCCl	inactive
CC(C)[C@]12CC(=O)[C@H](C)[C@H]1C2	inactive
CCCCC#N	inactive
O=C(O)c1cccc(Cl)c1	inactive
O=[N+]([O-])/C=C/c1ccccc1	inactive
CCC[N+](=O)[O-]	inactive
C=CCOCC1CO1 (stereo not given)	inactive
CCOP(=O)(OCC)OCC	inactive
CN(C)c1ccc(N=Nc2ccccc2)cc1	inactive
COC(=O)Nc1cccc(OC(=O)Nc2cccc(C)c2)c1	inactive
Oc1c(Cl)cccc1Cl	inactive
O=P(OCCCl)(OCCCl)OCCCl	inactive

Structure (SMILES)	Potency
N#CC(O)c1ccccc1 (stereo not given)	inactive
CCN(CC)N=O	inactive
CN(C)C(=O)Cl	inactive
CC(C)Br	inactive
OCC(Cl)CCl (stereo not given)	inactive
BrCC(Br)(Br)Br	inactive
ClC(Cl)C(Cl)Cl	inactive
Cc1cnc[nH]1	inactive
Clc1cccc(Cl)c1	inactive
CC(Cl)(Cl)Cl	inactive
C=C(C)CCl	inactive
Cc1cccc(C)c1N	inactive
CCCC[N+](=O)[O-]	inactive
ClCCOCOCCCl	inactive
Clc1ccc(Cl)c(Cl)c1	inactive
O=[N+]([O-])c1ccc(Cl)cc1	inactive
ClCCBr	inactive
CCOS(C)(=O)=O	inactive
N#C/C(N)=C(/N)C#N	inactive
Oc1cccc(Cl)c1	inactive
